PubChem BioAssay AID493168 (National Center for Advancing Translational Sciences (NCATS), 2011)
Results filed as inconclusive are left out. A number with no mark means an inactive call. The source made the active and inactive calls. Calls follow the shape of the dose curve; as a rule, active = well fitted inhibition curve with a large enough effect; inconclusive = small, poorly fitted or top-dose-only effect, or effect the other way; inactive = flat fitted curve, though single readings scatter.

These compounds were tested against Ubiquitin carboxyl-terminal hydrolase 2 (Homo sapiens) (UniProt O75604) (assay: Confirmation Assay for Inhibitors of Ubiquitin-specific Protease USP2a Using CHOP2 as the Reporter). Details: USP2 core, Ub-CHOP2 coupled reporter fluorescence; series mostly up to 38.3 µM; activity change, negative = inhibition: at the top concentration.
How it was run: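 USP2 core (10 nM final) was preincubated with compound for 30 min at RT in Tris-HCl pH 8.0, CaCl2, beta-mercaptoethanol, CHAPS. Ub-CHOP2 and reporter substrate (25 nM final each) were added, and fluorescence (Ex 485/Em 531 nm) was read after 60 min.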
Also: nearly all actives have a fitted effect of over 55% in size.
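For activity change, negative = inhibition in this document: plate controls were DMSO wells for no effect and full inhibition by NEM control for full effect.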
Potency is read from the fitted curve at half-maximal effect.

Chain of Ubiquitin carboxyl-terminal hydrolase 2 (Homo sapiens) (O75604 whole entry, looked up): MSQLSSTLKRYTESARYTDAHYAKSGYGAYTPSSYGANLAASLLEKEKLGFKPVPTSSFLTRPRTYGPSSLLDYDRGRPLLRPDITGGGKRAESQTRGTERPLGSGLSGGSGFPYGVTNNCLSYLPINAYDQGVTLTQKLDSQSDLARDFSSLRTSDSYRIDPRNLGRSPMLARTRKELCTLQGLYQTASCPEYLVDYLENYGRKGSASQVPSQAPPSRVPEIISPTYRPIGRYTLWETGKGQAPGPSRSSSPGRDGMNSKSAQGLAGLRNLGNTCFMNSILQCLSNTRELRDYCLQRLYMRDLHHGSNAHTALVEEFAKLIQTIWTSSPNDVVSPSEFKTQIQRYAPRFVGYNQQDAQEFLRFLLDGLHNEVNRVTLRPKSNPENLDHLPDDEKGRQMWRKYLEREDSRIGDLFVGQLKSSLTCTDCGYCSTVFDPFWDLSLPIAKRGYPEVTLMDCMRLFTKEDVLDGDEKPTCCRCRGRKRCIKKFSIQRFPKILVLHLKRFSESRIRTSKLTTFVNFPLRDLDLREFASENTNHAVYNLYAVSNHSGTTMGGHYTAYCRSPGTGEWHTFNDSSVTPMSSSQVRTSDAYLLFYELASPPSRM

In order of falling “activity change, negative = inhibition” value:
1. COc1cc(C(O)P(=O)(OC(C)C)c2ccc(N(C)C)cc2)cc(OC)c1OC (stereo not given)  5.9%
2. Cc1ccc(SCC(=O)NCC(C)C)cc1  5.64%
3. C/C(Cn1nnc2ccccc21)=N\OC(=O)c1ccccc1C  5.51%
4. O=C(Nc1ccc(N2CCCC2)c(Cl)c1)c1ccc(Br)o1  4.08%
5. CCOC(=O)Cn1c(=O)oc2cc(S(=O)(=O)Nc3cc(Cl)ccc3OC)ccc21  3.99%
6. O/N=C/c1ccccc1OCc1ccccc1F  3.9%
7. C=CC[C@H](CC(=O)N(CCO)Cc1ccccc1)C(=O)N[C@H](C)COC(=O)[C@@H](CC=C)CC(=O)OC(C)(C)C  2.45%
8. CCOc1ccc(CCn2c(-c3ccco3)nc3ccccc3c2=O)cc1OCC  2.36%
9. O=C(CSc1ncn[nH]1)Nc1ccc(Br)cc1F  2.32%
10. Nc1cc(=O)[nH]c(SCc2cccc(Cl)c2)n1  2.19%
11. COc1ccc(S(=O)(=O)N2CCCC2C(=O)NCc2cccs2)cc1 (stereo not given)  2.04%
12. CCCn1nnc(NC(=O)c2cccc(OCC(C)C)c2)n1  2.02%
13. O=C(N/N=C/C=C/c1ccccc1)c1ccncc1  1.99%
14. COc1ccccc1C1NC(c2ccccc2OC)C(C)C(=O)C1C (stereo not given)  1.67%
15. O=C(Nc1ncccc1Cl)c1cccc(F)c1  1.04%
16. COC(=O)C1Sc2[nH]c(=O)sc2C(c2ccc(Cl)cc2)C1C(=O)OC (stereo not given)  0.734%
17. COc1ccc(Cl)cc1S(=O)(=O)Nc1cccc(C(=O)O)c1  0.617%
18. COc1cccc(N2C(=O)C3CCCN3C2c2ccc(N(C)C)cc2)c1 (stereo not given)  -1.37%
19. O=C(c1ccccc1)c1ccc2nc(-c3ccco3)c(-c3ccco3)nc2c1  -1.57%
20. CCOC(=O)COc1ccccc1/C=N/O  -2.24%
21. O=C(CCS(=O)(=O)c1ccc(Br)s1)NC1CCCC1  -2.3%
22. C[C@H](CO)N1C[C@H](C)[C@@H](CN(C)S(=O)(=O)c2ccc(Cl)cc2)Oc2ccc(NS(=O)(=O)c3ccccc3)cc2CC1=O  -2.54%
23. Cc1ccc(S(=O)(=O)Cc2ccc(C(=O)N3CCN(c4ccccn4)CC3)o2)cc1  -2.6%
24. CCCn1c(NC(=O)c2ccc(Br)cc2)nc2ccccc21  -2.73%
25. Cc1ccc(C)n1NC(=O)c1ccccc1O  -3.08%
26. S=c1[nH]nc(-c2cc(-c3ccco3)[nH]n2)n1-c1cccc2ccccc12  -3.18%
27. O=C(c1ccc(CS(=O)(=O)c2ccc(Br)cc2)o1)N1CCCC1  -3.63%
28. CCn1c(COc2ccc(C)cc2)nnc1SCC(=O)Nc1ccc2c(c1)OCCO2  -3.89%
29. CNS(=O)(=O)c1cccc(C(=O)OCC(=O)c2cc(C)n(-c3ccc4c(c3)OCO4)c2C)c1  -4.53%
30. Cc1cc(SCC(=O)NC2CCCCC2)nc2ccccc12  -4.63%
31. Cc1cc(C(=O)OCC(=O)c2cccc([N+](=O)[O-])c2)c2cccc(C)c2n1  -9.73%
32. O=C(CCn1c(=O)c2ccccc2n(Cc2ccccc2)c1=O)NCc1ccc2c(c1)OCO2  -12.1%
33. N#CCC(=O)Nc1ccc(C(=O)OCC(=O)NCc2ccc3c(c2)OCO3)cc1  -14%
34. Cn1c(=O)c(C(=O)Nc2ncccc2O)c(O)c2ccccc21  -17.2%

With `NS(=O)(=O)c1cc(C(=O)NC2CCSc3ccccc32)ccc1Cl` (stereo not given) the Potency was 13.1 µM (active).
In the case of `Cc1cc(-c2csc(NCc3ccccc3)n2)c(C)n1C`, the Potency is reported as 18.5 µM (active).
`O=C(O)C(Cc1ccccc1)N1C(=O)/C(=C/C=C/c2ccco2)SC1=S` (stereo not given) was tested, and the Potency was 7.36 µM (active).
In the case of `CC(C(=O)Nc1ccc(C(=O)O)c(O)c1)N1C(=O)/C(=C\c2ccco2)SC1=S` (stereo not given), the Potency is reported as 16.5 µM (active).
With `Nc1c(C(=O)NC2CC2)sc2nc3c(c(-c4ccco4)c12)CC/C3=C/c1ccco1` the Potency was 7.36 µM (active).
In the case of `O=C(Nc1cccc(S(=O)(=O)NC2=NCCC2)c1)c1cc(-c2ccco2)nc2ccccc12`, the Potency is reported as 16.5 µM (active).
